Tm shift relative to glycine control data for 46 compounds are collected here from PubChem BioAssay AID1259313 (Sanford-Burnham Center for Chemical Genomics, 2017).

Out of some 340,000 compounds screened, about 8,500 (2.5%) were called active. Only a selection was taken, and actives are over-represented in it overall. Values without a mark were called inactive.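 Rule for the calls: active = melting temperature shift of at least 10% of the positive control shift, at one fixed dose; inactive = the rest.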

The experiment relates to Glutamate receptor ionotropic, NMDA 3A (GRIN3A) ligand-binding domain. The experiment in a line: binders of NR3A ligand-binding domain, primary screen, biophysical, differential scanning fluorimetry, uHTS (AID 1259313). To be noted: NR3A LBD differential scanning fluorimetry, at 25 µM, active compounds read high, 0% = protein alone, 100% = glycine-bound protein. In general terms: DSF heats the sample and reads unfolding from a dye or from intrinsic fluorescence.
Regarding `COc1ccc(NC(=O)N2CCCC2C(=O)NCc2ccccc2Cl)cc1` (stereo unspecified), the Tm shift relative to glycine control was -2.42%. For `Cc1c(Cl)cccc1NC(=O)CC1SC(=NCC2CCCO2)NC1=O` (stereo unspecified) the value was -1.26%; for `CCC(=C/c1sc2ccc3ccccc3c2[n+]1C)/C=C1\Sc2ccc3ccccc3c2N1C`, 3.14%. As to `CC(C)=CCc1ccc(O)c(=O)cc1C(C)C`, the Tm shift relative to glycine control is -5.18%.

On to `CCCN(C(=O)c1nc2nccc(C)n2n1)c1c(N)n(Cc2ccccc2)c(=O)[nH]c1=O`, for which the Tm shift relative to glycine control was -5.77%. Consider `COc1ccc(NC(=O)Nc2cccc3cccnc23)cc1`, for which the Tm shift relative to glycine control is 12.4% (active). For the compound `CC1CCCC(NC(=O)c2cc(S(=O)(=O)N3CCCCC3)ccc2Cl)C1C` (stereo unspecified), the Tm shift relative to glycine control was -1.61%. Consider `COc1cc(OC)cc(C(=O)NC(C(=O)N2CCC2)C(C)C)c1` (stereo unspecified), for which the Tm shift relative to glycine control was -1.01%. Turning to `O=C(Nc1c(Br)cc2c(c1Br)Cc1ccccc1-2)C(F)(F)F`, the Tm shift relative to glycine control was 11.5% (active). Turning to `CCc1cc2c(SCC(=O)Nc3ncc(Cl)c(C)c3Cl)ncnc2s1`, the Tm shift relative to glycine control was -1.41%. Next, `COc1ccc(C(=O)Nc2cccc(S(C)(=O)=O)c2)cc1`: 4.52%; `COC(=O)C1=C(C)N(C)C(=O)NC1c1ccc([N+](=O)[O-])o1` (stereo unspecified): -3.85%. Next, `O=C(CNC(=O)Cc1ccccc1)N=Nc1c(O)[nH]c2ccc(Br)cc12`: -9.04%; `CC(C)c1ccc(Nc2nnc(SCC(=O)c3nnc(-c4ccccc4)o3)s2)cc1`: 19.9% (active); `Cc1cc(O)cc(O)c1C(=O)Cc1cnn(-c2ccccc2)c1`: 13.1% (active).

In the case of `CC(C)CN1CCNC(=O)C1CC(=O)N(C)CC1CCOCC1` (stereo unspecified), the Tm shift relative to glycine control is 0.85%. With `CCOC(=O)CN(C(=O)COc1nc(C)cc(C)c1C#N)c1ccc(Cl)cc1`, the Tm shift relative to glycine control is 0.21%.

With `COc1ccc(NC(=S)Nc2ccc(S(N)(=O)=O)cc2)c(C)c1`, the Tm shift relative to glycine control is -1.86%.

On to `Cc1cccc(-n2c(C)cc(/C=N\NC(=O)c3cccs3)c2C)c1`, for which the Tm shift relative to glycine control is 11.5% (active).

As to `O=C(COC(=O)c1cc(=O)[nH]c2ccccc12)NCc1cccc(Cl)c1`, the Tm shift relative to glycine control is -0.85%.

With `CCOc1ccc(N=C2NC(=O)S/C2=C\c2ccc(O)cc2)cc1`, the Tm shift relative to glycine control is 15.1% (active). For `COc1cc(OC)c(OC)cc1CN1CCN(C(=O)c2cccc3ccccc23)CC1` the value was -1.19%; for `C/C(=N\NC(=O)c1ccc(NS(=O)(=O)c2cccs2)cc1)c1ccc2ccccc2c1`, 5.52%; for `CCCCn1c(N)c(N(CCC(C)C)C(=O)CC2OC(=O)c3ccccc32)c(=O)[nH]c1=O` (stereo unspecified), -1.19%. For `O=C(Nc1ccccc1)Oc1cccc2cccnc12` the value was -3.82%; for `O=C(CNC(=O)[C@@H]1Cc2ccccc2CN1)NC1CCCCC1`, -12.5%; for `O=C(/C=C\c1ccc2c(c1)OCO2)NC1(C(=O)Nc2ccc3c(c2)OCCO3)CCCCC1`, -13.2%. Next, `Cc1cc(Nc2cccc(C)c2C)n2ncnc2n1`: 1.12%; `CC(=O)CSc1nnc(CSc2ncccn2)n1C1CCCCC1`: -1.13%; `CCNc1nc(N)nc(-c2cc(Cl)ccc2OC)n1`: 1.29%.

For `O=C(CCNS(=O)(=O)c1ccccc1)NCCSc1ccc(Br)cc1`, the Tm shift relative to glycine control is -2.33%. In the case of `Cc1ccccc1N1CC(C(=O)Nc2ccc(S(=O)(=O)N3CCCC3)cc2)CC1=O` (stereo unspecified), the Tm shift relative to glycine control was -1.31%. As for `CC(C)(C)C(=O)Nc1ccc(-c2cn3cccnc3n2)cc1`, the Tm shift relative to glycine control is -0.98%. Turning to `CCCCNC(=O)c1ccccc1NC(=O)c1ccccc1N(C)S(C)(=O)=O`, the Tm shift relative to glycine control was 0.62%. For `CCOC(=O)CNc1nc(Cl)nc(Nc2ccccc2)n1` the value was -0.5%; for `Cc1ccc(N=C2NC(=O)/C(=C/C=C/c3ccco3)S2)cc1C`, 9.42%. Next, `CC(C)=CCCC1(C)C=Cc2c(ccc3c2[nH]c2cc(O)c(C)cc23)O1` (stereo unspecified): 22.5% (active); `Cc1ccc(NS(=O)(=O)c2ccc(N/N=C/c3ccccc3OCC(=O)O)c([N+](=O)[O-])c2)c(C)c1`: 3.61%.

Consider `Cc1nc2ccc(C(=O)N/N=C/c3ccc(O)cc3)cc2[nH]1`, for which the Tm shift relative to glycine control is -4.58%. Next, `Cc1cccc(OCCNC(=S)NC(=O)c2cccnc2)c1`: 1.46%; `CN(C)CCCn1c(=O)n(Cc2ccccc2)c(=O)c2c3c(sc21)CCCCC3`: -3.1%.

`CCOc1cc(/C=N/O)cc(Br)c1OC`: the Tm shift relative to glycine control is 10.5% (active). For `COc1ccc(Br)cc1CN(C)CC(=O)Nc1cc([N+](=O)[O-])ccc1OC` the value was -12.7%; for `C=C(C)Cn1c(C)cc(C)c(S(=O)(=O)c2ccccc2C)c1=O`, 2.34%.

For the compound `O=C1C=C(NCCNc2c(F)c(F)c(CO)c(F)c2F)CCC1`, the Tm shift relative to glycine control was -8.05%.

For `Cc1ccc(N2C(=O)C(CC(=O)Nc3cccc(F)c3)N(CCc3ccncc3)C2=O)cc1` (stereo unspecified), the Tm shift relative to glycine control is 0.4%.
